An excerpt weighted towards active compounds, which were near 0.93% of everything screened.
GLP1R cytotox = qHTS of GLP-1 Receptor Inverse Agonists: Cytotox Screen. Potency, µM (series often up to 38.3 µM), inactives show at the highest dose activity change, negative = inhibition, actives largely listed as inhibitors. hit rate 0.13% among 410,000. HEK293 cAMP-luciferase reporter cells, luminescence, 24 h;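 further: loss of luciferase light is scored as toxicity; potency means the concentration at half of the fitted maximal effect; on the % scale 0 is the no-effect control and ±100 the full control effect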
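Here, cytotoxicity is scored as loss of luminescence. The MLSMR collection was tested on cells seeded in medium containing 10% Nu serum, with a 24 hr compound exposure preceded by 12 hours of culture.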
TRHR agonist = qHTS for Small Molecule Agonists and Allosteric Enhancers of Human TRH Receptor: Primary Screen for Agonists; Thyrotropin-releasing hormone receptor (Homo sapiens), P34981; TRHR cells, calcium flux fluo-8, FDSS agonist mode; activation, % at 2 µM; hit rate 0.18% among 360,000; AID 493084, 2011; in the data active means activation above about 30%; further: 0% is about no effect
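Agonist-mode FDSS calcium read (Ex 480/Em 530, 1 s cycles) in 1536-well TRHR cells with fluo-8 dye, after 10-cycle baseline and 23 nL compound addition; TRH at EC20 (10 nM final) added afterwards for the enhancer phase.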
PTHR1 ag = qHTS for PTHR1 Agonists: Primary Screen; Parathyroid hormone/parathyroid hormone-related peptide receptor (Homo sapiens), Q03431; HEK293 GP2 PTHR1 cells, GloSensor cAMP luminescence, 1 h; Potency, µM (series often up to 115 µM), inactives show at the highest dose activation, actives largely listed as activators; hit rate 0.075% among 410,000; AID 743266, 2014; further: potency means the concentration at half of the fitted maximal effect; nearly all actives have a fitted effect of over 55% in size
Target sequence (Q03431 whole entry, looked up): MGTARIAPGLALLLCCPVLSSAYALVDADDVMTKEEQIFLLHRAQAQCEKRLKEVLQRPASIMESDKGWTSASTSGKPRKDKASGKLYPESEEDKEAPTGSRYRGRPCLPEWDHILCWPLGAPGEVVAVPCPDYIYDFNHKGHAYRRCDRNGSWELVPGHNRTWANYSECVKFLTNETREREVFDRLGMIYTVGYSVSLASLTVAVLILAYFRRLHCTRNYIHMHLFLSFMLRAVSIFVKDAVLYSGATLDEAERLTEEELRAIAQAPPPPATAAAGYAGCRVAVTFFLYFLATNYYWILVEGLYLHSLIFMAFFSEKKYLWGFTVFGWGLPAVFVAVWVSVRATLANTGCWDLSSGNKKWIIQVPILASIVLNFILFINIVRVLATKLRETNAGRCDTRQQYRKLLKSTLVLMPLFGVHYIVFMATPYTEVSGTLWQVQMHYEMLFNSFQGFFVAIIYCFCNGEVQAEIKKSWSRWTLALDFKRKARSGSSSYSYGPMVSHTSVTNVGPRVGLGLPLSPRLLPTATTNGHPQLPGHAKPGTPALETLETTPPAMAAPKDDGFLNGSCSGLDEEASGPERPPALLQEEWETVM
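HEK-293-derived GP2 cells expressing PTHR1 and a GloSensor cAMP reporter, 3,000/well, plated overnight, given luciferin plus IBMX (each 0.5 mM as added) for 1 h at 37 °C, then compound for 1 h at 37 °C. Luminescence was read after 15 min at room temperature.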
TRPML1 blocker = qHTS for Inhibitors of the Human Mucolipin Transient Receptor Potential 1 (TRPML1); TRPML1-inducible cells, Ca2+ dye fluorescence, FDSS; stronger effect = lower value; inhibition of EC80 agonist-evoked calcium signal; Mucolipin-1 (Homo sapiens), Q9GZU1; hit rate 0.02% among 390,000; AID 624415, 2012; activity change, negative = inhibition, % (concentration not given with the values); in the data active means activity change below about -50%; inconclusive means between about -30% and that limit;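 further: stimulus is agonist 54-4 at its EC80 concentration; on the % scale 0 is the no-effect control and ±100 the full control effect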
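Tet-induced TRPML1-DL cells loaded with Ca8 no-wash calcium dye were read kinetically on FDSS. Compound addition was followed by EC80 agonist 54-4 (4 uM final); inhibition was read over 110 s.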
TRHR enhancer = qHTS for Small Molecule Agonists and Allosteric Enhancers of Human TRH Receptor: Primary Screen for Enhancers. TRHR cells, fluo-8 calcium fluorescence, EC20 TRH enhancement. enhancement, % at 2 µM. AID 493056, 2011. hit rate 0.66% among 360,000. Thyrotropin-releasing hormone receptor (Homo sapiens), P34981; in the data active means enhancement above about 30%; further: 0% is about no effect
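Enhancer read-out: after compound pinning and an initial kinetic agonist-mode read, an EC20 of TRH (10 nM final) was injected and fluo-8 calcium signal (Ex 480/Em 530) followed at 1 s/cycle for 100 cycles in TRHR-expressing cells.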
TRPML1 ag = qHTS for Agonists of the Human Mucolipin Transient Receptor Potential 1 (TRPML1); Mucolipin-1 (Homo sapiens), Q9GZU1; TRPML1-expressing cells, Ca2+ dye fluorescence, FDSS; activation, % (no concentration beside the values); hit rate 0.12% among 410,000; AID 624414, 2012; in the data active means activation above about 50%; inconclusive means mostly about 30% to 49%; further: 0% is about no effect
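Tet-induced TRPML1-DL cells, 1,500 per well, cultured overnight, were loaded with a no-wash Ca2+ dye for 45–90 min. Calcium fluorescence was recorded on the FDSS for 110 s after compound addition, before the EC80 agonist (4 uM 54-4) was added.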
* hit, by the source's call; i = inactive; ? = inconclusive; nt = no result given; ! = a repeat was not active; [ ] = dose if it differs, or a comment. Unless noted, the call rests on the fitted dose curve; in most records, active means well fitted curve in the direction sought with a large enough effect; inconclusive means small, poorly fitted or top-dose-only effect, or another doubt; inactive means no such curve, though single readings can be large; an effect the other way counts as inactive or inconclusive.

SMILES	GLP1R cytotox	TRHR agonist	PTHR1 ag	TRPML1 blocker	TRHR enhancer	TRPML1 ag
CC(CCn1cccn1)NC(=O)c1cc(COc2ccc(F)cc2Cl)on1 (centres undefined)	-2.9%	1.4	i	-27.2	-3.4	0.2
Oc1ccc(-c2csc(-c3c[nH]c4ccccc34)n2)c(O)c1	14.3%	0.4	-75.3%	24.1	39.7*	1.5
O=C(c1cc(Br)ccc1O)N(Cc1ccco1)Cc1cccs1	nt	nt	nt	nt	nt	-0.6
CCOC(=O)N1CCN(/[N+]([O-])=N/Oc2ccc(C(F)(F)F)cc2[N+](=O)[O-])CC1	nt	nt	nt	-24.5	nt	1.3
Cc1ccccc1CN(C)C(C)C(=O)Nc1ccccc1F (centres undefined)	0.4%	-0.8	-33.0%	-11.7	39.8*	1.9
CC(C)(C)OC(=O)Cc1nnc(-c2nc3ccccc3[nH]2)s1	nt	0.9	nt	nt	-0.3	nt
Cc1ccc2oc(-c3cccc(NC(=O)COc4ccc(Cl)cc4)c3C)nc2c1	nt	nt	nt	nt	nt	-0.3
CC(=O)C[C@H]1c2cc(F)cc(F)c2S(=O)(=O)N1C1CCN(Cc2ccccc2)CC1	nt	nt	nt	nt	nt	-0.1
N=c1n(N)c2ccccc2n1CC(=O)c1ccc(Br)cc1	?	-1.3	-7.3%	10.6	32.5*	-0.1
COc1ccc(NC(=O)Cn2c(=O)n(Cc3ccccc3)c(=O)c3sc4ccccc4c32)cc1	-2.2%	0.8	-21.0%	-0.4	35.5*	-0.2
CC1CCN(c2ccc3c(c2)S(=O)(=O)c2cccc(C(=O)NCc4cccc(F)c4)c2C3=O)CC1	6.8%	53.4*	i	0.8	-1.1	?
COc1ccc(Cl)cc1NC(=S)NCc1ccccn1	1.6%	0.2	i	-5.4	30.8*	-0.7
CCn1c(SC(C)C(=O)Nc2ccc(C)cc2)nnc1-c1ccccc1 (centres undefined)	nt	nt	nt	nt	nt	-0.9
CN1C(=O)Cc2cc([S+](=O)([O-])N3CCN([S+](=O)([O-])c4c(F)cccc4F)CC3)ccc21	nt	1.3	nt	nt	-1.9	nt
COc1ccc(CCNc2ncnc3c2c(-c2ccccc2)cn3-c2ccc(Cl)cc2)cc1OC	-1.9%	1.0	-23.7%	-18.1	-8.0	76.8*
COc1cccc(C(c2nnnn2CCc2ccccc2)N2CCN(c3ccccc3)CC2)c1OC (centres undefined)	-30.6%	0.4	-3.4%[57.5 µM]	-9.1	-2.7	87.7*
O=C(c1ccc([N+](=O)[O-])cc1)N(Cc1ccc(Cl)cc1)N1C(=O)CCCC1=O	24.3%	36.0*	-0.6%	36.3	-19.5	19.3
COc1ccc(CCNc2ncnc3c2c(-c2ccccc2)cn3-c2ccc(F)cc2)cc1OC	-4.9%	0.3	-1.6%	-22.0	-0.9	63.9*
COC(=O)c1ccc(S(=O)(=O)N2CCCCC2)o1	2.2%	-0.3	27.9%[57.5 µM]	10.1	35.9*	-0.7
CC(=O)c1ccc(S(=O)(=O)N2CCN(c3nc(-c4ccccc4)nc4ccccc34)CC2)cc1	nt	nt	nt	nt	nt	0.5
CCOc1cc(C(=O)OCC(=O)c2cc(C)n(CC3CCCO3)c2C)ccc1OCC(=O)N1CCOCC1 (centres undefined)	5.9%	2.4	i	5.5	38.0*	0.6
COc1ccc(N=Cc2c(O)c3ccccc3n2C(C)=O)cc1	0.5%	34.1*	-0.9%	3.3	-1.6	12.0
N#C/C(=C\c1cccnc1)c1nc2c(s1)CCCC2	28.5%	2.1	-21.2%	20.1	1.1	1.3
CCO[C@H]1OC(C(=O)N2CCN(Cc3ccc4c(c3)OCO4)CC2)=C[C@@H](C2CCCCC2)[C@@H]1CCCO	9.6%	-0.6	-18.0%	-4.5	37.7*	-0.7
CCN(CC)CCN(C(=O)c1cccc(N2C(=O)CCC2=O)c1)c1nc2cc3c(cc2s1)OCO3	10.7%	0.4	-7.4%	22.8	4.4	-0.5
SMILES	GLP1R cytotox	TRHR agonist	PTHR1 ag	TRPML1 blocker	TRHR enhancer	TRPML1 ag
CCOc1cc(C(=O)Nc2ccc3oc(-c4ccc(CC)cc4)nc3c2)cc(OCC)c1OCC	-2.4%	1.4	i	-20.0	36.2*	1.9
COc1cccc2cc(-c3nc(-c4ccccc4)c(C)s3)c(=O)oc12	nt	nt	nt	nt	nt	0.3
S=C(NCc1ccco1)N1CCN(c2nc(-c3ccccc3)cs2)CC1	19.8%	-0.5	-29.0%	-26.8	30.4*	0.8
CC[N+]1(CC(=O)c2ccc(Br)cc2)CCCCC1	nt	nt	nt	nt	nt	0.0
Clc1ccc2c(ccc[n+]2CCC2CCCCC2)c1	nt	nt	nt	nt	nt	0.7
O=C(OCCF)N1CCN(/[N+]([O-])=N/Oc2ccc([N+](=O)[O-])cc2[N+](=O)[O-])CC1	nt	nt	nt	-5.7	nt	1.2
Cn1nc(-c2ccc(OCC(=O)Nc3ccc(Cl)cc3)cc2)c2ccccc2c1=O	-8.9%	-0.9	-93.8%	49.0	35.3*	-1.2
Cc1ccc(NC(=O)NC(=O)c2cnccc2C(F)(F)F)c(C)c1	-24.1%	0.3	-6.4%	2.0	3.7	0.8
Cc1ccc(C)c(NC(=S)NC(NC(=O)N(C)C)C(Cl)(Cl)Cl)c1 (centres undefined)	-16.5%	-1.1	-4.7%[57.5 µM]	7.3	-6.0	-0.8
O=C1C=CC2(C=C1)O[C@H](Cc1ccccc1)[C@@H](Cc1ccccc1)O2	2µM*	nt	-43.8%	45.6	nt	2.8
CC(C)C[C@H](N)c1cn([C@@H](CCCCN)C(=O)N2CCNCC2)nn1	?	-0.3	-1.2%	11.4	31.3*	0.0
CC1CCC(C(C)C)C(OC(=O)Cn2c(-c3ccc(Cl)cc3)[n+](C)c3ccccc32)C1 (centres undefined)	10µM*	-0.3	-38.5%	17.7	-12.5	1.1
CC(C)C(=O)NNC(=O)c1csc(-c2cccs2)n1	-12.3%	-0.6	-0.3%	5.9	31.6*	-1.2
Cc1cc(N2CCN(c3ccc([N+](=O)[O-])c4cccnc34)CC2)c2ccccc2n1	4.4%	-1.5	i	-5.1	3.5	-1.7
CN(C)C1(CNC(=O)c2cccc(S(=O)(=O)NCc3ccccc3)c2)CCCCC1	9.2%	0.1	31.6µM*	28.4	0.6	-0.1
C=CCNC(=O)c1onc(CSc2cccc3ccccc23)c1C(=O)O	-4.5%	-0.1	i	-14.7	32.5*	-1.1
O=C(O)c1ccc(S(=O)(=O)N(Cc2ccc(F)cc2)C2CCCCC2)cc1	-1.2%	-0.5	?	3.5	37.9*	1.1
O=C(C[n+]1ccccc1)Nc1c(Cl)cc(Cl)cc1Cl	-4.6%	-0.7	i	-1.3	38.7*	-0.2
Cc1ccc(CCNc2nc3c(S(=O)(=O)c4ccc(C)cc4)nnn3c3ccsc23)cc1	4.2%	1.0	0.1%	-9.4	42.0*	-0.4
